Only some compounds are listed: those with a hit (about 2.5% of all), similar ones and a draw of the others.
RAD52 inh = RAD52 DNA annealing inhibitors, primary screen, biochemical, FRET, single point, set 2 | 0.46% of 360,000 active | inhibition, % at 18.7 µM | recombinant RAD52 DNA annealing, FRET fluorescence | DNA repair protein RAD52 homolog (Homo sapiens), P43351 | AID 651710, 2012;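 active means every replicate showing at least 50% inhibition; inconclusive means mean inhibition at least 50% but not in every replicate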
rRNA inh HTS = reduced GFP signal of wild-type E. coli, primary screen, bacterial rRNA inhibitor project, GFP/RFP fluorescence, OD600, single point | E. coli WT GFP vs humanized-ribosome RFP mutants, 24 h; stronger effect = lower value; DMSO median 0, no signal -100 | GFP signal change (wild-type ribosome), % (concentration not given with the values) | 1.6% of 350,000 active;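 active means significant combined selectivity score with lowered wild-type GFP, culture density cut under 30%, mutant RFP and density less affected; inactive means any of these conditions unmet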
MLL AF4-AF9 inh = inhibitors of AF4 peptide binding to AF9, primary screen, biochemical, AlphaScreen, biotin-AF4 peptide, FLAG-AF9, single point. AID 651704, 2012. 0.47% of 350,000 active. inhibition, % at 10 µM. Protein AF-9 (Homo sapiens), P42568;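 active means every replicate reaching a set inhibition limit, whatever the replicate mean, cut at about 25% in these data; inconclusive means mean inhibition reaches that limit but some replicates miss it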
Target sequence (P42568 whole entry, looked up): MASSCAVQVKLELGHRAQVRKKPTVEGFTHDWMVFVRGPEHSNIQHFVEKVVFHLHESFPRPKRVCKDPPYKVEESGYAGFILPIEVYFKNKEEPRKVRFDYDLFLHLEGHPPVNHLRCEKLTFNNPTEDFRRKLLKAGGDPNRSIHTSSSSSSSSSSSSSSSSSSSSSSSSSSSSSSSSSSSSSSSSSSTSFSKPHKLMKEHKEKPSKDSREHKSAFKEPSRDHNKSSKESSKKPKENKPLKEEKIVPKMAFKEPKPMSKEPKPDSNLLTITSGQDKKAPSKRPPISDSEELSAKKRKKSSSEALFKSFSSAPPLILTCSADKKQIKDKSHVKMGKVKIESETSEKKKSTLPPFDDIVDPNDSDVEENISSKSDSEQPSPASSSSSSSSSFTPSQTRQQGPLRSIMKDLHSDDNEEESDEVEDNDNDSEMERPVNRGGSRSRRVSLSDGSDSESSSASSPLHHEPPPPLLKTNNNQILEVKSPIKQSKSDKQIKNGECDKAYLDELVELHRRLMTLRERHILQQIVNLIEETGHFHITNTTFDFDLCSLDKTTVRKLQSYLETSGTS
NSD2 HMT inh = NSD2 histone methyltransferase inhibitors, primary screen, biochemical, AlphaScreen, single concentration, set 2 | Histone-lysine N-methyltransferase NSD2 (Homo sapiens), O96028 | NSD2 peptide methylation, 120 min | inhibition, % at 12.5 µM | 0.54% of 310,000 active; in the data active means inhibition above about 50%
Casp6 inh = human caspase-6 inhibitors, primary screen, biochemical, VEID-R110 fluorescence, single point, set 2. inhibition, % at 12.5 µM. 0.53% of 350,000 active. purified caspase-6, Z-VEID-R110 cleavage fluorescence. AID 686996, 2013. P55212;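 active means mean inhibition across replicates at least about 35%, with every replicate also reaching that limit, limit read from the data; inconclusive means only one of the two criteria met; inactive means neither criterion met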
Large screens that a line does not name were inactive.

CO[C@H]1CC[C@@H]2CCN(C)C(=O)[C@@H](C)[C@H](OC)CN(C)C(=O)c3cc(C#N)ccc3OC[C@H]1O2	none (no result: NSD2 HMT inh)
O=C1CCc2cc(Br)ccc2O1	Casp6 inh 45 (no result: NSD2 HMT inh)
COc1cc(/C=C/c2ccc3cccc(O)c3n2)ccc1O	none
CC(C)c1ccc(OCC(=O)NCc2ccccc2)cc1	rRNA inh HTS -22
CCCNC(=O)N1CC2(CN(C(C)=O)C2)c2c(n(C)c3cc(OC)ccc23)[C@@H]1CO	none (no result: RAD52 inh, MLL AF4-AF9 inh, NSD2 HMT inh, Casp6 inh)
CCOc1ccc(-c2nnc(SCC(=O)N3CCN(c4ccccc4)CC3)o2)cc1	none (no result: NSD2 HMT inh)
Cc1c(O)cc2c(c1O)C(=O)CC(c1ccc(O)cc1)O2 (centres undefined)	Casp6 inh 46 (no result: rRNA inh HTS, NSD2 HMT inh)
Nc1nonc1-n1nnc(C(=O)N/N=C/c2ccccc2Cl)c1CSc1ccccc1	rRNA inh HTS -18
O=C(O)CCN1C(=O)/C(=C/c2ccc(-c3nc4ccccc4s3)o2)SC1=S	none (no result: RAD52 inh, rRNA inh HTS, MLL AF4-AF9 inh, Casp6 inh)
COc1ccc2c3c([nH]c2c1)[C@@H](CO)N(C(=O)c1ccncc1)CC31CN(C(=O)C2CCC2)C1	none (no result: NSD2 HMT inh)
COc1ccc(-c2csc(=Nc3ccccc3)n2CC(O)c2ccc([N+](=O)[O-])cc2)cc1 (centres undefined)	none (no result: RAD52 inh, rRNA inh HTS, MLL AF4-AF9 inh, Casp6 inh)
Cc1ccc(/C=C2\SC(=S)N(CCCC(=O)N3CCOCC3)C2=O)cc1	rRNA inh HTS -26
O=C(Nc1ccc(C(=O)N2CCCC2)cc1)c1ccc2c(c1)OCO2	Casp6 inh 44
Cc1noc(C)c1NC(=O)Nc1ccc2c(c1)C(=O)N([C@H](C)CO)C[C@@H](C)[C@@H](CN(C)Cc1ccc3c(c1)OCO3)O2	none (no result: NSD2 HMT inh)
C[C@@H]1CCCCO[C@H](CN(C)S(=O)(=O)c2ccc(F)cc2)[C@@H](C)CN([C@@H](C)CO)C(=O)c2cc(NC(=O)c3ccccc3)ccc2O1	none (no result: NSD2 HMT inh)
CN(CC(=O)Nc1ccc(F)cc1)C(=O)c1cccc(S(=O)(=O)N2CCN(c3ccccc3)CC2)c1	none
Cn1c(SCCOc2ccccc2F)nc2ccccc2c1=O	rRNA inh HTS -28
Cc1ccc(S(=O)(=O)NCc2cn3c(C)csc3n2)cc1	none (no result: RAD52 inh, rRNA inh HTS, MLL AF4-AF9 inh, Casp6 inh)
CC(=O)Nc1cccc(C(=O)OCC(=O)c2ccccc2Cl)c1	rRNA inh HTS -24 (no result: Casp6 inh)
C[C@@H]1CN([C@H](C)CO)C(=O)c2cc(NC(=O)Nc3ccc(C(F)(F)F)cc3)ccc2O[C@H]1CN(C)S(C)(=O)=O	none (no result: NSD2 HMT inh)
CO[C@@H]1CN(C)C(=O)c2ccc(NS(=O)(=O)c3ccc(F)cc3)cc2OC[C@@H](C)NC[C@@H]1C	none (no result: NSD2 HMT inh)
CC(C)c1c(C(=O)N/N=C/c2cccc3ccccc23)nnn1-c1nonc1N	none
O=C(Nc1cccc(F)c1)N1CCCCN2[C@H](CO)[C@@H](c3ccc(-c4ccncc4)cc3)[C@@H]2C1	none (no result: NSD2 HMT inh)
COc1ccc(S(=O)(=O)N(C)C[C@@H]2OCCCC[C@@H](C)Oc3ccc(NS(=O)(=O)c4ccc(F)cc4)cc3C(=O)N([C@@H](C)CO)C[C@@H]2C)cc1	none (no result: NSD2 HMT inh)
C[C@@H]1CCCCO[C@H](CN(C)S(C)(=O)=O)[C@H](C)CN([C@@H](C)CO)C(=O)c2cc(NC(=O)Nc3ccc(C(F)(F)F)cc3)ccc2O1	none (no result: RAD52 inh, MLL AF4-AF9 inh, NSD2 HMT inh, Casp6 inh)
CCOC(=O)N1CCN(S(=O)(=O)c2ccc(C(=O)Nc3sc4c(c3C(=O)OC)CCN(C)C4)cc2)CC1	rRNA inh HTS -14.7
Cc1noc(C)c1S(=O)(=O)Nc1ccc2c(c1)C(=O)N([C@H](C)CO)C[C@H](C)[C@H](CN(C)S(=O)(=O)c1ccc(F)cc1)OCCCC[C@@H](C)O2	RAD52 inh 81 (no result: NSD2 HMT inh)
C[C@@H]1CCCCO[C@@H](CN(C)Cc2ccccc2)[C@H](C)CN([C@H](C)CO)C(=O)c2cc(NS(=O)(=O)c3ccc(Cl)cc3)ccc2O1	RAD52 inh 60.6 (no result: NSD2 HMT inh)
O=C(O)COc1ccc(/C=C/c2nc(-c3ccccc3O)n[nH]2)cc1	rRNA inh HTS -17
Cc1ccc(NC(=O)c2ccc3c(c2)OCO3)cc1S(=O)(=O)N1CCOCC1	rRNA inh HTS -18
Oc1cc2c(cc1C(c1ccc(Cl)c(Cl)c1)N1CCCC1)OCO2 (centres undefined)	MLL AF4-AF9 inh 27
C[C@@H]1CN([C@H](C)CO)C(=O)c2cccc(NS(C)(=O)=O)c2O[C@@H]1CN(C)S(=O)(=O)c1ccc(F)cc1	none (no result: RAD52 inh, MLL AF4-AF9 inh, NSD2 HMT inh, Casp6 inh)
Cc1noc(C)c1S(=O)(=O)Nc1ccc2c(c1)C(=O)N([C@H](C)CO)C[C@@H](C)[C@@H](CN(C)S(=O)(=O)c1ccc(F)cc1)OCCCC[C@H](C)O2	RAD52 inh 60 (no result: NSD2 HMT inh)
CN(C)CC#Cc1ccc([C@@H]2[C@H]3CN(C(=O)c4cccnc4)CC(=O)N3[C@H]2CO)cc1	none (no result: RAD52 inh, MLL AF4-AF9 inh, NSD2 HMT inh, Casp6 inh)
CCn1cc(C(=O)O)c(=O)c2cc(F)c(N3CCN(C(=S)NC(=O)c4ccc(F)cc4)CC3)cc21	none
CC(C)NC(=O)Nc1ccc2c(c1)CC(=O)N(C)C[C@H](C)[C@@H](CN(C)C(=O)OC(C)(C)C)O2	none (no result: RAD52 inh, MLL AF4-AF9 inh, NSD2 HMT inh, Casp6 inh)
O=C(O)COc1ccc(/C=N/NC(=O)COc2nsnc2N2CCOCC2)cc1	none
Cc1noc(C)c1S(=O)(=O)Nc1ccc2c(c1)C(=O)N([C@H](C)CO)C[C@H](C)[C@@H](CN(C)S(=O)(=O)c1ccc(F)cc1)OCCCC[C@H](C)O2	RAD52 inh 82 (no result: NSD2 HMT inh)
FC(F)(F)c1cc(CCN2CCNC[C@@H]2Cc2ccccc2)cc(C(F)(F)F)c1	MLL AF4-AF9 inh 27 (no result: NSD2 HMT inh)
O=[N+]([O-])c1ccccc1N/N=C1\CC2CC=CC12 (centres undefined)	rRNA inh HTS -28.7
COC(=O)c1sc(C(F)(F)F)c(-c2ccccc2)c1S(=O)(=O)N1CCCC1	rRNA inh HTS -26
Cn1ccc2c(-c3cccnc3)cc3c(c21)C1CCC3O1 (centres undefined)	none (no result: NSD2 HMT inh)
CSc1c(-c2ccccn2)c(N)nn1C(=O)C1CC1	rRNA inh HTS -24
Cc1ccc(OCC(=O)Nn2c(C)nc3ccccc3c2=O)c(C(C)C)c1	rRNA inh HTS -22 (no result: NSD2 HMT inh)
CN(C)S(=O)(=O)c1ccc(-c2csc(N/N=C/c3ccco3)n2)cc1	rRNA inh HTS -19.8
CN(CC(=O)Nc1cccc(F)c1)C(=O)CCCc1c[nH]c2ccccc12	rRNA inh HTS -26.4
CCN(CC)c1ccc(/C=C(\C#N)C(N)=S)cc1	rRNA inh HTS -22.5
COc1ccc(S(=O)(=O)Nc2ccc3c(c2)C(=O)N([C@H](C)CO)C[C@@H](C)[C@H](CN(C)C(=O)NC(C)C)O3)cc1	none (no result: RAD52 inh, MLL AF4-AF9 inh, NSD2 HMT inh, Casp6 inh)
Cc1ccc(-n2c(-c3ccccc3)c[n+]3c2CCc2ccccc2-3)c(C)c1	rRNA inh HTS -53
CC(C)Nc1nc(NCCN2CCCC2)c2sc(-c3ccccc3)cc2n1	RAD52 inh 76
O=C(NCc1ccccc1Cl)NCc1ccccc1Cl	MLL AF4-AF9 inh 31.8
COC(=O)C1=C(C)Nc2nc(-c3ccccc3)nn2C1c1ccc(C)o1 (centres undefined)	rRNA inh HTS -22 (no result: NSD2 HMT inh)
COc1cc([C@@H]2OC[C@@H]3[C@H]2CO[C@@H]3c2ccc3c(c2)OCO3)ccc1O	none (no result: NSD2 HMT inh)
CC(O)CNc1ccc(-c2n[nH]c(=O)c3ccccc23)cc1[N+](=O)[O-] (centres undefined)	none
N/C(=N\OC(=O)COc1ccccc1)c1ccccn1	none
CN(CC(=O)Nc1cccc(F)c1)C(=O)c1ccccc1Sc1ccccc1C#N	none
